Screens as filed in PubChem BioAssay.
A selection: hits, their analogues and other compounds. The true share with any hit is near 3.7%.
A549 viability: Nrf2 qHTS screen for inhibitors: counterscreen for cytotoxicity; A549 ARE-Fluc cells, CellTiter-Fluor viability, 18-24 h; Potency, µM (series often up to 46 µM), without a hit: top-dose activity change, negative = cytotoxicity, actives largely listed as inhibitors; 0.16% of 390,000 active; further: potency means the concentration at half of the fitted maximal effect; on the % scale 0 is the no-effect control and ±100 the full control effect
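Cytotoxicity counterscreen: CellTiter-Fluor fluorescence was measured in A549 ARE_Fluc cells after 18-24 h of compound exposure in a concentration series. The subsequent BugLite luminescent read reports ARE-luciferase activity.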
TCR activator: Activators of T cell receptors: qHTS campaign; AID 504894, 2011; 330,000 tested, under 10 active; primary human leukocytes, anti-CD3, IL-2 HTRF, 48 h; Potency, µM (series often up to 9.22 µM), for inactives: at the highest dose activation of IL-2 secretion, hits mostly activators; further: % of control where 0% means no effect
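Primary human leukocytes receive a-CD3 beads and test compound and are incubated 48 hr. Secreted IL-2 is then assayed by HTRF, measuring 665nm acceptor emission after 320nm excitation of the europium donor.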
Nrf2 activator: qHTS of Nrf2 Activators; AREc32 ARE-luciferase reporter (MCF7-derived line), luminescence, 24 h; Potency, µM (series often up to 46.1 µM), for inactives: at the top dose activation, usual class: activators; 0.31% of 410,000 active; AID 624171, 2012; further: potency means the concentration at half of the fitted maximal effect; % of control where 0% means no effect; nearly all actives have a fitted effect of over 65% in size
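ARE-driven firefly luciferase activity in AREc32 cells measured after a 24 hr compound exposure at 37 deg C, using Steady-Glo reagent and a 30 min room-temperature hold.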
ClpP mod: qHTS Assay for Activators of ClpP. purified B. subtilis ClpP, FRET peptide cleavage, 20 min. Potency, µM (series often up to 57.5 µM), for inactives: at the top dose activity change, negative = active. 1.9% of 340,000 active. AID 651965, 2013; active means well fitted falling curve with a large enough effect; inconclusive means small, poorly fitted or top-dose-only effect; inactive means no such curve, though single readings can be large or run the other way; further: potency means the concentration at half of the fitted maximal effect; the source files actives as falling curves though it sought activators and does not explain the sign; nearly all actives have a fitted effect of over 65% in size
Target sequence (P80244 whole entry, looked up): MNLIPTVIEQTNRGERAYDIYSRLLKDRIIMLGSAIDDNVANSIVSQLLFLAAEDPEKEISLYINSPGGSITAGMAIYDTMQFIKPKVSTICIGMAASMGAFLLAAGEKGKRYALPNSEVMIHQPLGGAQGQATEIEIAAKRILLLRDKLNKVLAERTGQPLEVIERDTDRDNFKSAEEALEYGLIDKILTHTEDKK
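ClpP 10 microg/mL final, pH 8 Tris/KCl buffer with BSA, glycerol, Tween-20; compound pinned in; FRET-FV substrate; RT 20 min; Ex320/Em430; ΔFRET vs ADEP 5.8 microM, DMSO, no enzyme.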
Nrf2 inh: Nrf2 qHTS screen for inhibitors. A549 ARE-Fluc reporter, luciferase luminescence, 18-24 h. Potency, µM (top dose mostly 46 µM), without a hit: top-dose activity change, negative = inhibition, actives largely listed as inhibitors. 2.1% of 360,000 active; further: potency means the concentration at half of the fitted maximal effect; on the % scale 0 is the no-effect control and ±100 the full control effect; nearly all actives have a fitted effect of over 60% in size
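Nrf2 function is reported as luminescence of an ARE-controlled luciferase in A549 cells. Compounds were tested at several concentrations, and a CellTiter-Fluor read on the same wells flagged cytotoxicity.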
miR-21 reporter: qHTS Assay for Modulators of miRNAs and/orActivators of miR-21 | HeLa miR-21 FLuc reporter, luciferase, 48 h | Potency, µM (titrated, usually from 38.3 µM), inactives show at the highest dose activity change, positive = activation, hits mostly activators | 340,000 tested, under 10 active | AID 2288, 2010;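 further: % of control where 0% means no effect; miR-21 action dims this reporter so a rising signal means less miR-21 action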
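Luminescence from a firefly luciferase reporter carrying a miR-21 binding site downstream, stably expressed under a CMV promoter in HeLa cells that make miR-21 endogenously, reports miRNA modulation after 48 h compound exposure up to approximately 40uM final.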
An asterisk follows results filed as active; ? = inconclusive; . = no result shown; [ ] = remark or other dose. Unless noted, the call rests on the fitted dose curve; in most records, active means well fitted curve in the direction sought with a large enough effect; inconclusive means small, poorly fitted or top-dose-only effect, or another doubt; inactive means no such curve, though single readings can be large; an effect the other way counts as inactive or inconclusive.

SMILES | A549 viability | TCR activator | Nrf2 activator | ClpP mod | Nrf2 inh | miR-21 reporter
COc1cc(-c2ccc3c(=O)c4ccccc4n(C)c3c2)cc(OC)c1OC | ? | 0% | 1% | 4% | 13µM* | -4%
COc1ccc(CCNC(=O)NCc2noc3ccc(C)cc23)c(OC)c1 | 1% | . | 0% | -1% | -16% | -7%
COc1ccc(-n2nnnc2C2CCN(S(=O)(=O)c3ccc(NC(C)=O)cc3)CC2)cc1 | -20% | . | -1% | 2% | 9.2µM* | ?
OCCNc1ncnc2c1c(-c1ccccc1)c(-c1ccccc1)n2Cc1ccco1 | 0% | -4% | 3% | 28µM* | -19% | -1%
Cc1ccc(NC(=O)CN(C)C(=O)c2ccc(NS(=O)(=O)c3cccc([N+](=O)[O-])c3)cc2)cc1 | 5% | -7% | 0% | 0% | -20% | .
CCCCn1c(=NC(=O)c2cccnc2)c(C#N)cc2c(=O)n3cccc(C)c3nc21 | ? | -6% | 0% | ? | 5% | 8%
CC1(C)Cc2ccccc2-c2nc(NCCO)n(-c3ccccc3)c(=O)c21 | -6% | -4% | -1% | ? | . | 14%
Cc1nc(C(=O)Nc2ccc(Cl)cc2Cl)nn1-c1cc(OC(C)C)c(Cl)cc1Cl | -3% | -3% | -1% | 28µM* | -20% | 2%
Cc1oc(-c2cc(F)ccc2F)nc1CN1CCN(c2ncnc3ccccc23)CC1 | -9% | -2% | -1% | -3% | 26µM* | -14%
O=C(/C=C/c1ccccc1)NC(NC(=S)Nc1cccc(Cl)c1)C(Cl)(Cl)Cl (centres undefined) | ? | . | 3% | 0% | 7.3µM* | 20%
CCOC(=O)c1ccc(S(=O)(=O)N2CCN(c3nc(-c4cccs4)nc4ccccc34)CC2)cc1 | 2% | . | . | 10µM* | -15% | .
CC(=O)c1cccc(NC(=O)c2ccc(CN3CCc4ccccc4C3)cc2)c1 | 5% | -7% | 4% | -5% | -19% | 13%
CSc1nc(SCC(=O)NC(c2ccccc2)c2ccccc2)c2c3c(sc2n1)CN(C)CC3 | ? | 3% | 6% | 28µM* | ? | -8%
COc1ccc(-c2nc3ccccc3c(=O)n2Cc2ccccc2)cc1CNc1ccc(NC(C)=O)cc1 | -9% | . | . | . | -9% | .
CCN(C(=O)c1cccc(S(=O)(=O)N(C)C)c1)C12CC3CC(CC(C3)C1)C2 | -15% | 0% | 0% | . | 21µM* | 1%
O=C(c1c[nH]c2ccc(S(=O)(=O)N3CCOCC3)cc2c1=O)N1CCCC1 | -2% | 0% | -1% | 7.9µM* | 13% | -1%
Cc1cc(C)n2c(-c3ccccc3Cl)nnc2n1 | -8% | 1%[46.1 µM] | 1% | 28µM* | 7% | -13%
O=C(Cc1cccs1)OCC(=O)c1ccco1 | -1% | 0% | -1% | -11% | 23% | -1%
C(=C\c1ccnc2ccccc12)/c1ccc(-[n+]2cc[n+](-c3ccc(/C=C/c4ccnc5ccccc45)cc3)cc2)cc1 | . | . | . | -4% | . | .
COc1ccc(CC(=O)N2CCN(c3ccccn3)CC2)cc1OC | -10% | -2% | 0% | 22µM* | -5% | -10%
O=C(CN1CCC(n2nnc3cc(F)ccc32)CC1)Nc1ccc2c(c1)CCC2 | ? | -8% | 0% | 14µM* | 22% | -2%
Cc1nn(-c2ccccc2)c2c1N(CCCC(=O)NCc1ccc(OC(C)C)cc1)C(=O)CS2 | -25% | . | 4% | -5% | ? | 21%
COc1ccccc1OCC(=O)N(Cc1nc(-c2ccccc2)no1)C(C)C | -12% | -2% | 2% | . | 13µM* | -11%
Cc1nn(C)cc1CN(C)C(=O)c1nn2c(c1Br)NC(c1cccs1)CC2C(F)(F)F (centres undefined) | -16% | -4% | 0% | . | -27% | 3%
COc1cc2c(NC3CCN(C)CC3)nc(N3CCCN(C)CC3)nc2cc1O | . | . | . | 4% | . | .
COC1=C(N)C(=O)c2nc(-c3nc(C(=O)O)c(C)c(-c4ccc(OC)c(OC)c4O)c3N)ccc2C1=O | 2.6µM* | -15% | -4% | -2% | 0.073µM* | ?
